# Source: ChEMBL document CHEMBL5606460, “ASAP - DENV-2 NS2B-NS3 protease fluorescence single point” (2024)
# About 110 (5.5%) of roughly 2,000 compounds showed an effect of 50% or more. The sample holds strong results, similar compounds and a random draw of the others, so the mix is not that of the screen.
# Biological target: Genome polyprotein (dengue virus type 2) (UniProt P29990)
# [1] = Thailand/16681/1984, Concentration 25.0 uM, Number of replicates 1.0
smiles,measurement,setting,value
CN(C)Cc1cc(C(=O)Nc2cc(Cl)cc(C(=O)NC(C)(C)CO)c2)ccn1,inhibition,"Thailand/16681/1984, Concentration 49.5 uM, Number of replicates 2.0, Standard deviation 0.8373879793632091 %",-0.805%
same,inhibition,"Thailand/16681/1984, Concentration 99.01 uM, Number of replicates 2.0, Standard deviation 1.3878191722501325 %",-0.768%
same,inhibition,"Thailand/16681/1984, Concentration 198.0 uM, Number of replicates 2.0, Standard deviation 1.150645337077672 %",-0.077%
CC(=O)N1CCC(N(C)C(=O)C2CCN(c3ccc(C=O)cc3)CC2)CC1,inhibition,[1],10.9%
O=Cc1ccc(N2CCC(C(=O)N3CCOCC3)CC2)cc1,inhibition,[1],13.3%
Nc1ccc(/C=C/C(=O)C(=O)N2CCN(CCc3ccccc3)CC2)cc1,inhibition,"Thailand/16681/1984, Concentration 49.5 uM, Number of replicates 2.0, Standard deviation 0.14046836541625998 %",23.4%
same,inhibition,"Thailand/16681/1984, Concentration 99.01 uM, Number of replicates 2.0, Standard deviation 0.26272659487750905 %",40.1%
same,inhibition,"Thailand/16681/1984, Concentration 198.0 uM, Number of replicates 2.0, Standard deviation 0.8058693227147314 %",60.1%
O=C(/C=C/c1ccccc1)C(=O)N1CCN(CCc2ccccc2)CC1,inhibition,"Thailand/16681/1984, Concentration 49.5 uM, Number of replicates 2.0, Standard deviation 1.1058163895680901 %",-0.075%
same,inhibition,"Thailand/16681/1984, Concentration 99.01 uM, Number of replicates 2.0, Standard deviation 1.051850300329286 %",3.22%
same,inhibition,"Thailand/16681/1984, Concentration 198.0 uM, Number of replicates 2.0, Standard deviation 0.9821847629012651 %",9.52%
NCc1ccc(/C=C/C(=O)C(=O)N2CCOCC2)cc1,inhibition,"Thailand/16681/1984, Concentration 49.5 uM, Number of replicates 2.0, Standard deviation 0.4887874545992688 %",28.7%
same,inhibition,"Thailand/16681/1984, Concentration 99.01 uM, Number of replicates 2.0, Standard deviation 0.17235835687354284 %",48.5%
same,inhibition,"Thailand/16681/1984, Concentration 198.0 uM, Number of replicates 2.0, Standard deviation 0.3206181572929207 %",70.2%
CN(C)c1ccc(/C=C/C(=O)C(=O)N2CCOCC2)cc1,inhibition,"Thailand/16681/1984, Concentration 49.5 uM, Number of replicates 2.0, Standard deviation 1.4993650320557768 %",37.9%
same,inhibition,"Thailand/16681/1984, Concentration 99.01 uM, Number of replicates 2.0, Standard deviation 1.3662996762867583 %",59.5%
same,inhibition,"Thailand/16681/1984, Concentration 198.0 uM, Number of replicates 2.0, Standard deviation 0.7538742729933879 %",78.8%
O=Cc1ccc(N2CCC(C(=O)N3CCN(CCc4ccccc4)CC3)CC2)cc1,inhibition,[1],33%
O=C(/C=C/c1ccc(N2CCNCC2)cc1)C(=O)N1CCOCC1,inhibition,"Thailand/16681/1984, Concentration 49.5 uM, Number of replicates 2.0, Standard deviation 1.4144964098734516 %",1.52%
same,inhibition,"Thailand/16681/1984, Concentration 99.01 uM, Number of replicates 2.0, Standard deviation 0.4568300281843685 %",5.18%
same,inhibition,"Thailand/16681/1984, Concentration 198.0 uM, Number of replicates 2.0, Standard deviation 1.1436463049734074 %",13.3%
CN(Cc1ccc(N2CCOCC2)cc1)C(=O)C1CCN(c2ccc(C=O)cc2)CC1,inhibition,[1],13.2%
CNC(=O)c1cc(Cl)ccc1NS(=O)(=O)c1[nH]ncc1C(=O)OC,inhibition,"Thailand/16681/1984, Concentration 49.5 uM, Number of replicates 2.0, Standard deviation 1.242021000664882 %",-1.06%
same,inhibition,"Thailand/16681/1984, Concentration 99.01 uM, Number of replicates 2.0, Standard deviation 0.08117786480507469 %",0.923%
same,inhibition,"Thailand/16681/1984, Concentration 198.0 uM, Number of replicates 2.0, Standard deviation 0.003820190349027435 %",2.41%
COc1cc(Cl)c(C)cc1NC(=O)C1CCN(c2ccc(C=O)cc2)CC1,inhibition,[1],13.9%
CC(C)(CNC(=O)C1CCN(c2ccc(C=O)cc2)CC1)c1cccc(Cl)c1,inhibition,[1],10.4%
N[C@H]1C[C@H](CNC(=O)[C@@H](NC(=O)OCc2ccccc2)c2ccc(OCc3ccccc3)cc2)C1,inhibition,"Thailand/16681/1984, Concentration 49.5 uM, Number of replicates 2.0, Standard deviation 4.035148717327061 %",-7.81%
same,inhibition,"Thailand/16681/1984, Concentration 99.01 uM, Number of replicates 2.0, Standard deviation 3.6381547385610027 %",-5.23%
same,inhibition,"Thailand/16681/1984, Concentration 198.0 uM, Number of replicates 2.0, Standard deviation 2.7035240962471856 %",9.08%
O=Cc1ccc(N2CCC(C(=O)NC3C4CC5CC(C4)CC3C5)CC2)cc1 (stereo unspecified),inhibition,[1],6.37%
CN(Cc1cccc2ccccc12)C(=O)C1CCN(c2ccc(C=O)cc2)CC1,inhibition,[1],11.3%
Cc1c(C2CCNCC2)cnn1Cc1nnc(-c2ccccc2)o1,inhibition,"Thailand/16681/1984, Concentration 49.5 uM, Number of replicates 2.0, Standard deviation 2.3622904402078886 %",-2.18%
same,inhibition,"Thailand/16681/1984, Concentration 99.01 uM, Number of replicates 2.0, Standard deviation 1.8884466143634908 %",-1.86%
same,inhibition,"Thailand/16681/1984, Concentration 198.0 uM, Number of replicates 2.0, Standard deviation 1.0159128732525171 %",-0.491%
Cc1cccc(NC(=O)CNC(=O)C2CCN(c3ccc(C=O)cc3)CC2)c1C,inhibition,[1],13%
Cc1cc(CO)c2cccc(NC(=O)Cc3cccc(CN)c3)c2n1,inhibition,"Thailand/16681/1984, Concentration 49.95 uM, Number of replicates 2.0, Standard deviation 1.2018993187616485 %",15.4%
same,inhibition,"Thailand/16681/1984, Concentration 99.9 uM, Number of replicates 2.0, Standard deviation 0.39117400474888586 %",23.6%
Cc1cc(CO)c2cccc(NC(=O)[C@@H](N)CC(N)=O)c2n1,inhibition,"Thailand/16681/1984, Concentration 49.95 uM, Number of replicates 2.0, Standard deviation 1.8295341709834483 %",-3.67%
same,inhibition,"Thailand/16681/1984, Concentration 99.9 uM, Number of replicates 2.0, Standard deviation 6.049352845396267 %",-1.2%
Cc1cc(CO)c2cccc(Cc3ccccc3NC(=O)[C@H](N)CCO)c2n1,inhibition,"Thailand/16681/1984, Concentration 49.95 uM, Number of replicates 2.0, Standard deviation 1.1804730410904682 %",-2.49%
same,inhibition,"Thailand/16681/1984, Concentration 99.9 uM, Number of replicates 2.0, Standard deviation 1.1029287785847963 %",-0.758%
Cc1cc(CO)c2cccc(NC(=O)CCN)c2n1,inhibition,"Thailand/16681/1984, Concentration 49.95 uM, Number of replicates 2.0, Standard deviation 0.675365146636023 %",28.7%
same,inhibition,"Thailand/16681/1984, Concentration 99.9 uM, Number of replicates 2.0, Standard deviation 0.4014376052982588 %",91.2%
Cc1cc(CO)c2cccc(Nc3cc(C)on3)c2n1,inhibition,"Thailand/16681/1984, Concentration 49.95 uM, Number of replicates 2.0, Standard deviation 1.3194982141200182 %",1.66%
same,inhibition,"Thailand/16681/1984, Concentration 99.9 uM, Number of replicates 2.0, Standard deviation 1.2714193652686099 %",2.71%
